RORgamma inh: qHTS for inhibitors of ROR gamma transcriptional activity | Drosophila S2 Gal4-RORgamma UAS-luciferase reporter, 20 h | Potency, µM (highest dose often 53.6 µM), hits mostly inhibitors | 310,000 tested, 5.4% active | AID 2551, 2010; note: nearly all actives have a fitted effect of over 60% in size
Target sequence (P51450 whole entry, looked up, the tested form may be a part): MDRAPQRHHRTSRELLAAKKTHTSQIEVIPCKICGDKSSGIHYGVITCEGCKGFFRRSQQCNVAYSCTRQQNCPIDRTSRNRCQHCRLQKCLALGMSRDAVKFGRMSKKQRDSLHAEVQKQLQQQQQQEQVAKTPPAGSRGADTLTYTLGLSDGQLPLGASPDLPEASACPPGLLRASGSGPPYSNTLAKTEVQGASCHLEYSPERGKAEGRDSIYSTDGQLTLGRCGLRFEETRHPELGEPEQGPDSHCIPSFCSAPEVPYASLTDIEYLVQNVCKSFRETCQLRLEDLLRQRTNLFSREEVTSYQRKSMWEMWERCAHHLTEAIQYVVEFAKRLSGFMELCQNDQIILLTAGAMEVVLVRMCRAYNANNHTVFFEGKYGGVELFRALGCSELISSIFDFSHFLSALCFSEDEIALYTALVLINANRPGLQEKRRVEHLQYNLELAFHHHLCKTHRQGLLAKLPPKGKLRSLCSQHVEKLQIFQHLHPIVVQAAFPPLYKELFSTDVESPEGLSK
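Schneider cells (Drosophila), stable Gal4 DBD–ROR gamma + UAS-luc; 1 hr cmpd preincubation; Cu2+ induction 700 uM final; 20 hr ambient; luminescence.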
IL-1B inflam inh: qHTS for Inhibitors of Inflammasome Signaling: IL-1-beta AlphaLISA Primary Screen. THP-1 LPS/ATP IL-1B secretion, AlphaLISA, 16 h; hits give low values. 360,000 tested, 4.7% active. activity change, % at 57.5 µM. AID 743279, 2014; in the data active = activity change below about -50%; inconclusive = mostly about -30% to -49%
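Secreted IL-1B measured by AlphaLISA bead assay after 16 h compound exposure of THP-1 cells; compounds (final up to 57.5 uM) added 1 h before LPS (250 ng/mL) and ATP (1.25 mM) stimulation; lower signal means less secretion.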
TDP1 cell noCPT: qHTS for Inhibitors of human tyrosyl-DNA phosphodiesterase 1 (TDP1): qHTS in cells in absence of CPT. DT40 Tdp1-/- hTDP1 cells, no CPT, ATP luminescence, 48 h. Potency, µM (titrated, usually from 46.2 µM), actives largely listed as inhibitors. 420,000 tested, 15% active. AID 686978, 2013; note: nearly all actives have a fitted effect of over 55% in size
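Cells were dispensed at 400 per well, compounds added by pin tool, plates incubated ≥48 hr at 37 °C, then CellTiter-Glo added for 30 min at room temperature before luminescence reading. Line: DT40 Tdp1-/- complemented with hTDP1; camptothecin omitted.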
DT40 TDP1 CPT: qHTS for Inhibitors of human tyrosyl-DNA phosphodiesterase 1 (TDP1): qHTS in cells in presence of CPT | chicken DT40 Tdp1-/-;hTDP1 cells + 20 nM CPT, ATP luminescence, 48 h | Potency, µM (top dose mostly 46.2 µM), usual class: inhibitors | 420,000 tested, 12% active | AID 686979, 2013; note: nearly all actives have a fitted effect of over 55% in size
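Chicken DT40 Tdp1-/- cells complemented with human TDP1, 400 cells/well, exposed to compounds plus 20 nM camptothecin for at least 48 h at 37 C; viability read as ATP content by CellTiter-Glo luminescence.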
ELG1 repair inh: qHTS screen for small molecules that inhibit ELG1-dependent DNA repair in human embryonic kidney (HEK293T) cells expressing luciferase-tagged ELG1 | HEK293T ELG1-luciferase reporter, luminescence, 16 h; DNA damage induced by 5-fluorouridine | Potency, µM (titrated, usually from 46.1 µM), most hits filed as inhibitors | 330,000 tested, 2.3% active | AID 504467, 2011; note: nearly all actives have a fitted effect of over 55% in size
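Cells (2,000 per well) received 5-fluorouridine plus test compound or DMSO and were incubated 16 hr at 37 °C, 5% CO2. Luciferase activity was read by luminescence 30 min after ONE-Glo addition; signal suppression marked inhibition of damage-induced ELG1 function.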
VP16 counter: VP16 counterscreen qHTS for inhibitors of ROR gamma transcriptional activity; Drosophila S2 Gal4-VP16 UAS-luciferase, luminescence, 20 h; Potency, µM (doses to about 53.6 µM), actives largely listed as inhibitors; 310,000 tested, 3.5% active;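 note: Gal4-VP16 expression switched on by copper sulfate through the metallothionein promoter; nearly all actives have a fitted effect of over 50% in size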
Hits are given with their value; [ ] = dose if it differs, or a comment. Shown are actives, neighbours in structure and some others; about 21% of the full set was active somewhere. Unless noted, calls come from the whole dose curve; as a rule, active = well fitted curve in the direction sought with a large enough effect; inconclusive = small, poorly fitted or top-dose-only effect, or another doubt; inactive = no such curve, though single readings can be large; an effect the other way counts as inactive or inconclusive.

Cn1c(=O)oc2cc(S(=O)(=O)N3CCCC(C(=O)Nc4ccc(Br)cc4F)C3)ccc21 (stereo not drawn) was read as TDP1 cell noCPT inactive and DT40 TDP1 CPT inactive.
For CCOC(=O)N1CCC(NS(=O)(=O)c2cc3c(cc2Cl)NC(=O)CO3)CC1 the results were RORgamma inh inconclusive, IL-1B inflam inh inactive, TDP1 cell noCPT 23.1µM, DT40 TDP1 CPT 18.4µM, ELG1 repair inh inactive and VP16 counter inactive[0.365 µM].
For COc1ccc(NC(=O)c2cc(-c3cc(Cl)ccc3OC)n[nH]2)c(OC)c1 the results were IL-1B inflam inh inconclusive, TDP1 cell noCPT inconclusive and DT40 TDP1 CPT 23µM.
`COc1ccc2c(=O)c(-c3ccc(C)cc3)c(-c3ccccc3)oc2c1` gave IL-1B inflam inh inactive, TDP1 cell noCPT 7.3µM, DT40 TDP1 CPT 12µM and ELG1 repair inh inconclusive.
`NC1=NCCCC1` gave RORgamma inh inactive, TDP1 cell noCPT 2.7µM, DT40 TDP1 CPT 3.8µM and VP16 counter inactive.
For Cc1c(Cl)cccc1N=C1SCCN1C(=O)CN1C(=O)NC2(CCCC2)C1=O the results were IL-1B inflam inh inactive, TDP1 cell noCPT 18µM, DT40 TDP1 CPT inconclusive and ELG1 repair inh inactive.
Screening CCOc1c(Br)cc(C2CC(=O)Nc3cc(OC)c(OC)cc32)cc1OC (stereo not drawn) returned RORgamma inh inconclusive, IL-1B inflam inh inactive, TDP1 cell noCPT 23.1µM, DT40 TDP1 CPT inconclusive, ELG1 repair inh inactive and VP16 counter inconclusive.
For NS(=O)(=O)c1ccc(CCNc2nn3c(-c4cccc(OC(F)(F)F)c4)cnc3s2)cc1 the results were IL-1B inflam inh -83.5, TDP1 cell noCPT 13µM and DT40 TDP1 CPT 11.6µM.
`CCOc1cc(NC(=S)NCC2CCCO2)c(OCC)cc1NC(=O)c1ccc(F)cc1` (stereo not drawn) gave RORgamma inh inconclusive, IL-1B inflam inh inactive, TDP1 cell noCPT inconclusive, DT40 TDP1 CPT inactive, ELG1 repair inh inactive and VP16 counter inconclusive.
For O=S(=O)(c1ccccc1)N1CCC2(CCCN(Cc3nccs3)C2)CC1 the results were RORgamma inh inactive, TDP1 cell noCPT inconclusive, DT40 TDP1 CPT inactive and VP16 counter inactive.
CN(Cc1cnn(-c2ccc(F)cc2)c1)C(=O)[C@H]1O[C@@H](n2ccc(=O)[nH]c2=O)[C@H](O)[C@@H]1O was read as IL-1B inflam inh inactive, TDP1 cell noCPT inactive and DT40 TDP1 CPT inactive.
O=C(C1CCN(S(=O)(=O)c2cccc3cccnc23)CC1)N1CC=C(c2ccccc2)CC1 was read as RORgamma inh inactive, ELG1 repair inh 23µM and VP16 counter inactive.
`COc1ccccc1CNC(=O)CN1C(=O)NC(Cc2ccccc2)(c2ccccc2)C1=O` (stereo not drawn) gave IL-1B inflam inh inconclusive, TDP1 cell noCPT inactive, DT40 TDP1 CPT inactive and ELG1 repair inh inactive.
`CCCCOc1ccc(C(=O)Nc2ccc(N3CCN(C(C)=O)CC3)cc2)cc1` gave RORgamma inh inactive, IL-1B inflam inh inactive, TDP1 cell noCPT inconclusive, DT40 TDP1 CPT inactive, ELG1 repair inh inactive and VP16 counter inactive.
Screening CC(C)C[C@H](N)C(=O)N[C@H](C(=O)N[C@H](C(=O)N[C@@H](Cc1ccc(O)cc1)C(=O)N1CCC[C@H]1C(=O)N[C@@H](Cc1c[nH]c2ccccc12)C(=O)N[C@H](C(=O)N[C@@H](CCC(N)=O)C(=O)N[C@@H](CCCN=C(N)N)C(=O)O)[C@@H](C)O)C(C)C)C(C)C returned TDP1 cell noCPT inactive[4.12 µM] and DT40 TDP1 CPT inactive[4.12 µM].
Screening NC(=S)NN=C1CCCCCCCC1 returned IL-1B inflam inh inactive, TDP1 cell noCPT inconclusive and DT40 TDP1 CPT 2.31µM.
`CCOC(=O)c1cnc2c(C)c(Cl)ccc2c1N1CCN(CC)CC1` gave RORgamma inh inactive, IL-1B inflam inh -82, TDP1 cell noCPT inconclusive, DT40 TDP1 CPT inconclusive, ELG1 repair inh inconclusive and VP16 counter inactive.
COc1ccc2c(COC(=O)c3ccc(C)c(S(=O)(=O)N4CCOCC4)c3)cc(=O)oc2c1 was read as IL-1B inflam inh inactive, TDP1 cell noCPT 16µM and DT40 TDP1 CPT inconclusive.
Screening COc1ccc([C@]23Cc4ccccc4C(O2)C2=C(O3)C(=O)c3ccccc3C2=O)cc1 returned RORgamma inh inactive[10 µM] and VP16 counter inactive[10 µM].
For O=C(Nc1ccc(Br)cn1)c1coc(=O)c(Br)c1 the results were RORgamma inh inactive, IL-1B inflam inh inconclusive, TDP1 cell noCPT 3.7µM, DT40 TDP1 CPT 1.5µM, ELG1 repair inh inconclusive and VP16 counter inactive.
For Cc1ccc(C)c(NC(=S)NC(NC(=O)/C=C/c2ccccc2)C(Cl)(Cl)Cl)c1 (stereo not drawn) the results were RORgamma inh 5.01µM, IL-1B inflam inh inconclusive, TDP1 cell noCPT 23.1µM, DT40 TDP1 CPT inconclusive, ELG1 repair inh inactive and VP16 counter 11.2µM.
`CS(=O)(=O)N1CCc2cc(C(=O)N3CCN(c4ccc(F)cc4)CC3)ccc21` gave RORgamma inh inactive, IL-1B inflam inh inactive, TDP1 cell noCPT 20.6µM, DT40 TDP1 CPT inconclusive, ELG1 repair inh inactive and VP16 counter inactive.
Cc1ccc(NC(=O)Cn2cnc3sc(C(=O)O)c(C)c3c2=O)cc1Cl was read as TDP1 cell noCPT inactive and DT40 TDP1 CPT inactive.
For COc1ccccc1N1CCN(c2nnc(-c3ccc(F)cc3)c3ccccc23)CC1 the results were RORgamma inh inactive, IL-1B inflam inh inactive, TDP1 cell noCPT 21µM, DT40 TDP1 CPT inconclusive, ELG1 repair inh inconclusive and VP16 counter inactive.
For CCCCNc1ccc(C(=O)OCCN(CC)CC)cc1 the results were TDP1 cell noCPT inactive and DT40 TDP1 CPT inactive.
`CCOc1ccc2oc(-c3ccccc3)c(C(=O)N(C)C)c2c1` gave RORgamma inh inactive, IL-1B inflam inh inactive, TDP1 cell noCPT 18µM, DT40 TDP1 CPT inconclusive, ELG1 repair inh inconclusive and VP16 counter inactive.
Screening COc1ccccc1-c1c(C)oc2cc(OC(=O)c3ccco3)ccc2c1=O returned RORgamma inh inactive, IL-1B inflam inh inactive, TDP1 cell noCPT inconclusive, DT40 TDP1 CPT inconclusive, ELG1 repair inh inactive and VP16 counter inactive.
Screening Cc1ccc(S(=O)(=O)N(C)c2ccc(OCC(=O)OCc3cccc(Br)c3)cc2)cc1 returned IL-1B inflam inh inactive, TDP1 cell noCPT inactive and DT40 TDP1 CPT inconclusive.
For O=C(CSc1nccc(=O)[nH]1)c1ccccc1Br the results were RORgamma inh inactive, IL-1B inflam inh inactive, TDP1 cell noCPT inactive, DT40 TDP1 CPT inactive, ELG1 repair inh inactive and VP16 counter inactive.
For CCN1c2ccccc2N(C)C1(C)c1ccccc1 (stereo not drawn) the results were RORgamma inh inactive, IL-1B inflam inh inactive, TDP1 cell noCPT 3.7µM, DT40 TDP1 CPT 3.7µM, ELG1 repair inh inconclusive and VP16 counter inconclusive.
